We go through 60 sequences from the supplement of paper PMC10338343.

± gives the standard deviation.

In assay [1] the test system is MILI (PIWIL2) piRISC loaded with piRNA #1 (26 nt). The assay is described as follows: pre-steady-state target cleavage rate (min^-1); guide: piRNA #1 5'p-UGAGGUAGUAGGUUGUAUAGUAUCCA; higher = faster piRNA-guided slicing of the target. The conditions noted are these: auxiliary factor: 500 nM mouse GTSF1. The procedure, abridged: (§1)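 Active affinity-purified piRISC carrying one synthetic guide (1 nM) was mixed with a transcribed, DNA-blocked target RNA library […] in HEPES–potassium acetate buffer at 33 °C for 0–8 or 0–960 min, with or without 500 nM GTSF1 partner protein. Uncleaved targets were then sequenced and normalised to depth and to weakly complementary targets. Three trials were pooled, and k3 was capped at 0.0001 min^-1. A burst-and-steady-state fit was applied to obtain the pre-steady-state cleavage rate.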

Assay [2] concerns EfPiwi piRISC loaded with piRNA #1 (26 nt). The assay is described as follows: pre-steady-state target cleavage rate (min^-1); auxiliary factor: 500 nM Ephydatia muelleri Gtsf1; guide: piRNA #1 5'p-UGAGGUAGUAGGUUGUAUAGUAUCCA; MIWI and MILI are mouse PIWI proteins and EfPiwi is from a freshwater sponge; tags in brackets are library labels; higher = faster piRNA-guided slicing of the target. The procedure, abridged:
as §1

For the sequence GGAGACUAUACUAUACAACCUACUACCUCA, the “pre-steady-state target cleavage rate” value worked out at 0.171 ± 0.014 in assay [1] and 0.0352 ± 0.014 in assay [2].
The like results for GGAGUGGAUACUAUUCAACCUACUACCUCA were, in that order, 0.179 ± 0.0081 and 0.0119 ± 0.0052.
The matching figures for GGAGAGGAUACUAUACAACCUACUAUCCUCA: 0.0143 ± 0.0055 and 0.00536 ± 0.0025.
The matching figures for GGAGAGGAUACUAUACAACCAACUACCUGA: 0.00399 ± 0.0021 and 0.00332 ± 0.0017.
For GGAGAGGAUACUAUACAACGUACUACCUGA, the “pre-steady-state target cleavage rate” value in assay [1] came to 0.0116 ± 0.0027; in assay [2], 0.00359 ± 0.0014.
The matching figures for GGAGACGAUACUAUACAACCUAGUACCUCA: 0.0648 ± 0.014 and 0.00506 ± 0.0014.
With GGAGAGGAUACUAUACAUGCUACUACCUCA, the “pre-steady-state target cleavage rate” value in assay [1] worked out at 0.0905 ± 0.01; in assay [2] it was 0.0065 ± 0.0032.
For GGAGUGGAUACUAUACAUCCUACUAGCUCA, the figures for the “pre-steady-state target cleavage rate” value in assay [1] and in assay [2] were 0.0444 ± 0.0086 and 0.00367 ± 0.0024, respectively.
As to GGAGACCUCACUAUACAACCUACUACCUCA, the “pre-steady-state target cleavage rate” value in assay [1] is 0.252 ± 0.029; in assay [2] it was 0.0184 ± 0.0086.
The like results for GGAGACCAUACUAUACAACGUACUACCUGA were, in that order, 0.011 ± 0.0036 and 0.00457 ± 0.0027.
The like results for GGAGAGGAUACUAUACAACCUGACUACCUCA were, in that order, 0.00367 ± 0.0024 and 0.00442 ± 0.0022.
The matching figures for GGAGACCUAUCUAUACAACCUAGUACCUCA: 0.0209 ± 0.0054 and 0.00361 ± 0.0027.
As to GGAGACCAUACUAUACAAGCUACUACCUGA, the “pre-steady-state target cleavage rate” value in assay [1] came to 0.157 ± 0.019; in assay [2] it was 0.00543 ± 0.0026.
The like results for GGAGACCAUACUAUACACCCUACUACCUCA were, in that order, 0.0841 ± 0.016 and 0.00656 ± 0.0021.
The matching figures for GGAGAGGAUACUAUACAACCCACUACCUCA: 0.0214 ± 0.0051 and 0.00601 ± 0.0024.
The like results for GGAGACGAAACUAUACAACCUACAACCUCA were, in that order, 0.133 ± 0.031 and 0.00368 ± 0.0027.
For GGAGACCAUACUAUAGCAACCUACUACCUCA, the “pre-steady-state target cleavage rate” value turned out to be 0.191 ± 0.016 in assay [1] and 0.00736 ± 0.0044 in assay [2].
For GGAGAGGAAACUAUACAACCUACAACCUCA, the “pre-steady-state target cleavage rate” value turned out to be 0.122 ± 0.03 in assay [1] and 0.00279 ± 0.0019 in assay [2].
The matching figures for GGAGUGCAUAGUAUACAACCUACUACCUCA: 0.125 ± 0.011 and 0.0131 ± 0.0064.
The like results for GGAGACCAUACUAUACAACCAACUUCCUCA were, in that order, 0.00585 ± 0.003 and 0.00509 ± 0.0046.
For the sequence GGAGACCUAUGUAGUACAACCUACUACCUCA, the entries for the “pre-steady-state target cleavage rate” value in assay [1] and in assay [2] were 0.00758 ± 0.0032 and 0.00368 ± 0.0031, respectively.
The like results for GGAGACCAUACUAUACAACCUACUAGCUGA were, in that order, 0.0115 ± 0.0056 and 0.00669 ± 0.0037.
The like results for GGAGUGGAUACUAUACAACGUACUUCCUCA were, in that order, 0.0153 ± 0.0037 and 0.00364 ± 0.0017.
The like results for GGAGACCAUAUCUAUACAACCUACUACCUCA were, in that order, 0.138 ± 0.015 and 0.124 ± 0.051.
For GGAGACCAUAUAUACAACCUACUACCUCA, the “pre-steady-state target cleavage rate” value in assay [1] stood at 0.05 ± 0.0081; in assay [2], 0.00541 ± 0.0043.
The like results for GGAGUGGUUACUAUACAUCCUACUACCUCA were, in that order, 0.295 ± 0.014 and 0.00608 ± 0.0026.
The matching figures for GGAGUGGAUACUAUACUACCAACUACCUCA: 0.00975 ± 0.0022 and 0.00428 ± 0.002.
The like results for GGAGACGAUACUAUACAACCUAUUACCUCA were, in that order, 0.219 ± 0.021 and 0.0146 ± 0.0053.
GGAGUGGAUACUAUACAACCUCUACCUCA: the entries for the “pre-steady-state target cleavage rate” value in assay [1] and in assay [2] were 0.0226 ± 0.0033 and 0.0673 ± 0.023, respectively.
The matching figures for GGAGUGGAUACUAUACAUCCAACUACCUCA: 0.00718 ± 0.0021 and 0.00457 ± 0.0019.
The like results for GGAGUGGAUACUAUACAACCAACUAGCUCA were, in that order, 0.00229 ± 0.0021 and 0.00337 ± 0.0015.
The matching figures for GGAGAGCAUACUAUACAACCUACUACCACA: 0.158 ± 0.018 and 0.00318 ± 0.0021.
On to GGAGAGGAUACUAUACAACCUACUAUCUCA, for which the results for the “pre-steady-state target cleavage rate” value in assay [1] and in assay [2] were 0.131 ± 0.012 and 0.081 ± 0.036, respectively.
The like results for GGAGAGGAUACUAUACAACCUACUACCUGCA were, in that order, 0.137 ± 0.012 and 0.00613 ± 0.0026.
The matching figures for GGAGACGAAACUAUACAUCCUACUACCUCA: 0.255 ± 0.026 and 0.00655 ± 0.0027.
With GGAGACCUUGACUAUACAACCUACUACCUCA, the “pre-steady-state target cleavage rate” value in assay [1] worked out at 0.163 ± 0.022; in assay [2], 0.00922 ± 0.0051.
As to GGAGUGGAUACUAUUCAACCUACAACCUCA, the “pre-steady-state target cleavage rate” value stood at 0.0706 ± 0.01 in assay [1] and 0.00255 ± 0.0022 in assay [2].
The like results for GGAGUGGAUACUAUACAACGUAGUACCUCA were, in that order, 0.0167 ± 0.0028 and 0.00292 ± 0.0011.
As to GGAGACCAUACUAUACAACCUUCUUCCUCA, the results for the “pre-steady-state target cleavage rate” value in assay [1] and in assay [2] were 0.00848 ± 0.0038 and 0.00613 ± 0.0044, respectively.
The matching figures for GGAGACCUUACUGAUACAACCUACUACCUCA: 0.0968 ± 0.011 and 0.0403 ± 0.016.
The matching figures for GGAGACCAUACUAUACAAGCUACUUCCUCA: 0.193 ± 0.016 and 0.00551 ± 0.0027.
GGAGACCUAACUAUACAACCUACGACCUCA: the “pre-steady-state target cleavage rate” value in assay [1] amounted to 0.129 ± 0.027; in assay [2] it was 0.00261 ± 0.0025.
The like results for GGAGACGAUACUACUACAACCUACUACCUCA were, in that order, 0.193 ± 0.015 and 0.0327 ± 0.012.
The like results for GGAGACGAUACUAUACAACGUACUACCUCA were, in that order, 0.0266 ± 0.0047 and 0.00525 ± 0.0016.
The matching figures for GGAGAGGAUACUAUACAACCUUCAACCUCA: 0.00483 ± 0.0021 and 0.00352 ± 0.0022.
With GGAGACGAUACGUAUACAACCUACUACCUCA, the “pre-steady-state target cleavage rate” value in assay [1] was found to be 0.107 ± 0.013; in assay [2], 0.00952 ± 0.0048.
Regarding GGAGACCAUACUAUACAACCUUCUACCUGA, the “pre-steady-state target cleavage rate” value is 0.00324 ± 0.0032 in assay [1] and 0.00624 ± 0.0044 in assay [2].
The like results for GGAGAGGAUACUAUACACCCUACUACCUCA were, in that order, 0.122 ± 0.015 and 0.0114 ± 0.0053.
For the sequence GGAGAGGAUAUUAUACAACCUACUACCUCA, the “pre-steady-state target cleavage rate” value in assay [1] is 0.157 ± 0.0082; in assay [2] it was 0.0615 ± 0.023.
The like results for GGAGAGGUAUACUAUACAACCUACUACCUCA were, in that order, 0.111 ± 0.0086 and 0.0588 ± 0.023.
For GGAGAGCAUACUAUACAACCUACUACCUGA, the “pre-steady-state target cleavage rate” value in assay [1] stood at 0.112 ± 0.017; in assay [2] it was 0.00603 ± 0.0027.
Take GGAGAGUAUACUAUACAACCUACUACCUCA: the “pre-steady-state target cleavage rate” value worked out at 0.184 ± 0.011 in assay [1] and 0.0182 ± 0.0087 in assay [2].
On to GGAGUGCAUACUAUACAACCUACUACCUCA, for which the results for the “pre-steady-state target cleavage rate” value in assay [1] and in assay [2] were 0.18 ± 0.0089 and 0.0787 ± 0.029, respectively.
The like results for GGAGUGAUACUAUACAACCUACUACCUCA were, in that order, 0.174 ± 0.011 and 0.186 ± 0.069.
The matching figures for “GGAGACCUAUCUAUACAACCUACUACCUCG [g2:g20:cont:t1G]”: 0.11 ± 0.012 and 0.061 ± 0.024.
The matching figures for GGAGACCUUUCUAUACAACCUAGUACCUCA: 0.0267 ± 0.0078 and 0.00465 ± 0.0038.
As to GGAGUGGUUAGUAUACAACCUACUACCUCA, the “pre-steady-state target cleavage rate” value worked out at 0.105 ± 0.011 in assay [1] and 0.00533 ± 0.0036 in assay [2].
With GGAGACGAUACUCUACAACCUACUACCUCA, the “pre-steady-state target cleavage rate” value in assay [1] was determined as 0.176 ± 0.012; in assay [2], 0.00744 ± 0.0035.
In the case of GGAGACCUUACUAUACAACCUACUAACCUCA, the figures for the “pre-steady-state target cleavage rate” value in assay [1] and in assay [2] were 0.178 ± 0.018 and 0.00393 ± 0.0038, respectively.
The matching figures for GGAGACCUAUGAAGUACAACCUACUACCUCA: 0.00594 ± 0.0028 and 0.00479 ± 0.0035.
